# Screening results deposited in PubChem BioAssay by The Scripps Research Institute Molecular Screening Center.
# Only some compounds are listed: those with a hit (about 0.84% of all), similar ones and a draw of the others.
# PPARg SRC-1 ag: promotes SRC-1 coactivator recruitment by human PPARgamma; PPARgamma-SRC-1 coactivator recruitment biochemical assay; AID 631; 200,000 tested, 0.41% active; activation, % at 8 µM; P37231; in the data active = activation above about 19%;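 also: 0% = DMSO and 100% = reference agonist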
# Target sequence (P37231 whole entry, looked up): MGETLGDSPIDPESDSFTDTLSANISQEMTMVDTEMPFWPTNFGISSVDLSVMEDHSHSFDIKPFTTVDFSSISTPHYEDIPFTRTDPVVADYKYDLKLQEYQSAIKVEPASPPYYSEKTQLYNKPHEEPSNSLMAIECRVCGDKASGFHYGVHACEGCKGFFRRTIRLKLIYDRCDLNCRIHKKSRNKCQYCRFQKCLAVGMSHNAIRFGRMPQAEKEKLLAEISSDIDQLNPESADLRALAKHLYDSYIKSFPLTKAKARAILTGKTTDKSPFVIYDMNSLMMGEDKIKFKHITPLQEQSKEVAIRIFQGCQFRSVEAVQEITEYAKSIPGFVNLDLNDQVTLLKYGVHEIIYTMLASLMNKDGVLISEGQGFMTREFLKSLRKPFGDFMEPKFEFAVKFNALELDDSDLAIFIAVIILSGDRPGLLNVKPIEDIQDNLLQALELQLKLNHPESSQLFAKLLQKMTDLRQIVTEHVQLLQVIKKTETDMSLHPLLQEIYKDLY
# SRC3 TRFRET art: counter-screen for PPARgamma SRC-3 recruitment agonists: TR-FRET artefact. TR-FRET ratio at 8 µM. PPARgamma/SRC-3 format; stronger effect = higher value. 99,000 tested, 0.39% active. AID 1048
# PPARg SRC2 recr: promotes SRC-2 coactivator recruitment by human PPARgamma | P37231 | PPARgamma LBD-SRC-2 recruitment, biochemical | activation, % at 8 µM | 200,000 tested, 0.34% active | AID 1032; in the data active = activation above about 22%;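 also: 0% = vehicle and 100% = reference agonist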
# PPARg SRC-3 ag: agonists of human PPARgamma SRC-3 coactivator recruitment; P37231; biochemical PPARgamma/SRC-3 coactivator recruitment assay; activation, % at 8 µM; 200,000 tested, 0.26% active; AID 731; in the data active = activation above about 23%;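 also: 0% = DMSO and 100% = reference agonist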
# SRC1 TRFRET art: counter-screen for PPARgamma SRC-1 recruitment agonists: TR-FRET artefact. 99,000 tested, 0.34% active. TR-FRET detection artefact counter-screen, emission ratio; stronger effect = higher value. AID 1051. TR-FRET ratio at 8 µM; in the data active = TR-FRET ratio above about 2300
# SRC2 TRFRET art: TR-FRET artefact, counter-screen to PPARgamma/SRC-2 agonist assay | 200,000 tested, 0.4% active | TR-FRET ratio at 8 µM | stronger effect = higher value
# * hit, by the source's call; . = no result shown. Rule as the data show it, unless noted: active = TR-FRET ratio above about 2000; inactive = the rest.
SMILES,PPARg SRC-1 ag,SRC3 TRFRET art,PPARg SRC2 recr,PPARg SRC-3 ag,SRC1 TRFRET art,SRC2 TRFRET art
COc1ccc(C(=O)CSc2nnc(CN3CCCCC3)n2-c2ccc(Cl)cc2)cc1OC,11,1555,8,0,1797,1727
COc1ccc(-c2noc(Cc3ccccc3OC)n2)cc1,4,.,7,26*,.,1718
COc1ccc(-c2ccc(C#N)c(SCC(=O)NCCc3ccccc3)n2)cc1OC,1,1706,11,2,1821,2078*
Cc1ccc(CSc2nc3c(cc2C#N)CCC3)cc1,30*,.,-4,1,.,1460
COC(=O)CCC(=O)c1oc2ccc(Br)cc2c1N,-1,.,24*,5,.,1390
S=C(c1cn(CCOc2cccc3ccccc23)c2ccccc12)N1CCCC1,15,3153*,19,19,3691*,3070*
CC1(C)OC(=O)C(=Cc2ccc(-c3ccc(S(N)(=O)=O)cc3)o2)C(=O)O1,-2,1686,-5,-1,1707,1382
O=C(CCSCc1ccccc1Cl)NCc1cccs1,28*,1723,2,-5,2618*,1617
Cn1c(=O)cc(SCC(=O)NCCC2=CCCCC2)c2ccc(Cl)cc21,-4,1608,-6,0,1403,1438
O=C(COC(=O)c1ccc(Cl)c(S(=O)(=O)N2CCc3ccccc3C2)c1)Nc1ncc(Cl)cc1Cl,9,2156*,-1,9,2306,1932
N#Cc1cc2c(nc1SCc1cccc(Cl)c1)CCCCC2,18,.,17,-2,.,1696
C/C(N)=C(/C#N)C(=O)CSc1nnc(Nc2cccc(C)c2C)s1,4,.,3,6,.,1532
Nc1ccccc1C#CCCCCO,-5,2204*,-7,20,1639,1361
CN(C)c1ncc(C2=C(Cl)C(=O)C(N3CCCC3)=C(Cl)C2=O)s1,26*,.,9,-7,.,1624
O=C(COC(=O)C1CCN(S(=O)(=O)c2cccs2)CC1)c1ccc2c(c1)OCCO2,-6,.,-7,-11,.,2115*
N#Cc1c(-c2ccc(Br)cc2)cc(-c2cccnc2)nc1N,6,2107*,1,11,1900,1568
COc1ccccc1NC(=O)c1ccc(-n2cncn2)nc1,-5,1488,0,-4,1830,1534
O=C(Nn1c(=S)[nH]c2ccccc2c1=O)c1ccncc1,-2,.,9,-1,.,1565
c1csc(-c2cnc3ccccc3n2)c1,6,1571,3,2,1778,1598
Cc1cc(N2C3CCC2CC(O)(c2ccc(F)cc2)C3)nc(-c2ccccc2)n1 (stereo unspecified),4,.,-8,-9,.,1437
CC(C)(C)c1cc[n+](/C(C(=S)Nc2ccccc2F)=C(/[O-])c2ccc3c(c2)OCCO3)cc1,7,1459,6,3,1902,1596
O=C(Nc1ccccc1-c1nc2ccccc2s1)c1cccnc1,0,1465,6,2,1745,4568*
CCCCCCC1CCC(C(=O)Nn2c(C)nc3ccccc3c2=O)CC1 (stereo unspecified),5,.,22*,-4,.,1723
CCc1nnc(NC(=O)CSc2ncnc3c2oc2ccccc23)s1,86*,.,11,5,.,1593
CCC1CCCCN1C(=O)CSc1nnc(-c2cccs2)o1 (stereo unspecified),-1,.,14,8,.,1382
SMILES,PPARg SRC-1 ag,SRC3 TRFRET art,PPARg SRC2 recr,PPARg SRC-3 ag,SRC1 TRFRET art,SRC2 TRFRET art
COC(=O)c1sccc1NC(=O)c1ccc(Br)s1,43*,.,10,14,.,1947
C=CCOc1cccc(C2C(C(=O)c3ccco3)=C(O)C(=O)N2CCN(CC)CC)c1 (stereo unspecified),8,.,7,0,.,1590
Clc1ccc2oc3c(Cl)ncnc3c2c1,7,1467,-2,6,1811,1421
S=c1[nH]c2ccc(Cl)cc2[nH]1,5,.,24*,5,.,1677
O=C(c1ccccc1)c1nn(-c2ccccc2)c2nnc(Cc3ccccc3)c(=O)n12,6,.,14,7,.,2100*
Cc1nn(C)c(C)c1Nc1ccc(N2C(=O)C3CC=CCC3C2=O)cc1[N+](=O)[O-] (stereo unspecified),-5,1582,-4,3,1781,1472
COc1ccc(-c2cc(=O)c3ccccc3s2)cc1,0,.,-4,0,.,1505
CON(C)S(=O)(=O)c1ccc2c(c1)N(Cc1ccc(C)cc1)C(=O)C1CCCN21 (stereo unspecified),1,2052*,5,6,2187,1753
Cc1ccc(C)c(-n2nnnc2SCC(=O)NNC(=O)c2ccco2)c1,3,1734,-1,1,1827,1565
CCN(C(=O)c1cccs1)c1nc(-c2ccc(OC)cc2)cs1,6,2437*,6,0,2224,1836
C=CCOc1ccc(C2C(C(=O)c3cccs3)=C(O)C(=O)N2c2nnc(C)s2)cc1 (stereo unspecified),11,.,17,15,.,1771
CC1(C)CC(=O)C(C=Nc2ccccc2C(=O)O)=C(O)C1,6,.,0,4,.,1972*
CCCCNC(=O)CSc1nnc(-c2c[nH]c3ccccc23)n1CC1CCCO1 (stereo unspecified),-2,.,-6,-8,.,1523
Cc1ccccc1Nc1ncnc(N)n1,3,1479,5,1,1780,1626
Cc1cc(C(=O)COC(=O)CNS(=O)(=O)c2ccc3ccccc3c2)c(C)n1-c1ccccc1,3,1624,6,2,1884,1766
Cc1ccc2c(c1)N(C(=O)CCC(=O)O)CCO2,4,1713,13,3,1511,1634
O=C(c1ccc(Cn2c(=S)[nH]c3ccc(N4CCOCC4)cc3c2=O)cc1)N1CCN(c2ccc(F)cc2)CC1,20,3426*,17,14,3474*,2803*
CCC1(c2ccc(F)cc2)NC(=O)N(CC(=O)Nc2ccc(-c3nc4ccc(C)cc4s3)cc2)C1=O (stereo unspecified),-3,2350*,-3,-2,1683,1532
CCOC(=O)CSc1c(-c2ccc(Cl)cc2)[nH]c2ccccc12,14,2441*,15,12,2190,1904
CSc1ccccc1NC(=O)Cn1c(-c2cscn2)nc2ccccc21,24*,.,1,3,.,1477
Cn1cccc1-c1nc2ccc(NC(=O)c3ccccc3)cc2[nH]1,1,.,26*,7,.,1614
Cc1ccc(C(=O)Nc2ccc(Oc3ccc(C(=O)O)c(C(=O)O)c3)cc2)cc1C,6,.,22*,1,.,1940
Cc1c2c(nc3ccccc13)CCC(C)C2 (stereo unspecified),-11,1393,3,-2,1492,1387
CCOc1ccc(C(C)=O)cc1CSc1nc2nc(C)cc(C)n2n1,4,1702,10,1,1926,1543
CSc1ncccc1C(=O)OCC(=O)c1ccc(Br)s1,11,3227*,15,16,2355*,1749
COc1ccc2ncc(OC(C)=O)cc2c1,-2,1490,-6,6,1661,1573
Cc1ccc(-n2nnnc2CCl)cc1,-8,1413,0,-3,1528,1533
O=C(CSc1nnc2c3ccccc3c3ccccc3c2n1)Nc1ccccc1F,-1,.,5,8,.,1707
FC(F)(F)c1nnc2c(Sc3ccc(Cl)cc3)nc3ccccc3n12,32*,.,9,3,.,1457
